Source: ChEMBL document CHEMBL4513216, “Probing the Open Global Health Chemical Diversity Library for Multistage-Active Starting Points for Next-Generation Antimalarials” (ACS Infect Dis, 2020)
Out of some 69,000 compounds screened, about 8,600 (12%) showed an effect of 50% or more. This is one part of a sample in which strong results are shown more often than they occur.

Tested on: Plasmodium berghei
Test: Screen against P. berghei liver stage (PbLuc), transformed with Luciferase, at 10uM
Format: functional, HepG2
Details: tested at 10 uM

First: COCCn1ccnc1-c1cc(CN2CCCCC2)cs1
Second: c1cn(CCc2c[nH]cn2)c(-c2cc(CN3CCCC3)cs2)n1
The INHIBITION of the first is lower: 8.51% for the first, 60% for the second.

First: Nc1nc(Cn2ccnc2-c2cc(CN3CCCC3)cs2)cs1
Second: Cc1cc(CN2CCc3nc(-c4ccncc4)nc(O)c3CC2)c(C)s1
The INHIBITION of the first is lower: 42.1% for the first, 83.3% for the second.

First: Oc1nc(N2CCOCC2)nc2c1CCN(Cc1cccnc1)CC2
Second: Oc1nc(N2CCOCC2)nc2c1CCN(Cc1ccccc1)CC2
The INHIBITION of the first is lower: 23.3% for the first, 35.2% for the second.

Going from `Oc1nc(N2CCOCC2)nc2c1CCN(Cc1cccc(F)c1)CC2` to `Oc1nc(N2CCOCC2)nc2c1CCN(Cc1ccc(F)cc1)CC2`, the INHIBITION falls from 54.5% to 38.2%.

Going from `CCn1cc(CN2CCc3nc(N4CCOCC4)nc(O)c3CC2)cn1` to `Cc1cc(CN2CCc3nc(N4CCOCC4)nc(O)c3CC2)c(C)s1`, the INHIBITION rises from 29.6% to 90.7%.

Going from `Cc1nc(O)c2c(n1)CCN(Cc1cc(C)sc1C)CC2` to `Cc1cc(CN2CCc3nc(C(C)C)nc(O)c3CC2)c(C)s1`, the INHIBITION rises from 60.1% to 62.9%.

First: CC(C)c1ncc2c(n1)CN(Cc1cccc3c1OCCO3)CC2
Second: Cc1ccc(CN2CCc3nc(C(C)C)nc(O)c3CC2)s1
The INHIBITION of the first is higher: 37.7% for the first, 2.55% for the second.

First: Cc1nc(C)c2c(n1)CCN(Cc1ccco1)CC2
Second: Cc1nc2c(c(NC(C)C)n1)CCN(Cc1cccnc1)CC2
The INHIBITION of the first is lower: -53.2% for the first, 49.7% for the second.

Going from `Cc1cccc(C(=O)N2C[C@@H]3C(CC(=O)Nc4cccnc4)[C@@H]3C2)n1` (stereo partly drawn) to `Cc1ccc(O)c(CN2CCc3nc(-c4cccnc4)nc(O)c3C2)c1`, the INHIBITION rises from 30.9% to 32.8%.

Going from `Cc1ccsc1C(=O)N1CC[C@@H](N(C)C)[C@@H]1Cc1cnn(C)c1` to `Cc1cnn(C2CCCN(C(=O)CCc3cscn3)C2)c1` (stereo not drawn), the INHIBITION falls from 36.9% to 33.7%.

Compared with `O=C(CN1CCCC1)Nc1c2c(cc3c1CCC3)CCC2`, `Cn1ncc2c1CCCN(C(=O)C1CC1)C2` is higher in INHIBITION: -3.47% for the first, 24.69% for the second.

First: CN(C)c1cc(C(=O)N2CCCCC2CNS(C)(=O)=O)ccn1 (stereo not drawn)
Second: CS(=O)(=O)N1CCC(NC(=O)COc2ccc(Cl)c(Cl)c2)CC1
The INHIBITION of the first is lower: -8.11% for the first, 27.4% for the second.

Compared with `CC(C)(C)SCCN1CC(=O)N2CC[C@@H](O)C[C@H]2C1=O`, `Cc1csc(CCNC(=O)C2CCN(CC(N)=O)CC2)n1` is lower in INHIBITION: 11.265% for the first, -23.5% for the second.

Compared with `CN1CC(=O)N(c2ccccc2)CC12CCN(CCO)C2` (stereo not drawn), `O=C(O)C1(n2cccn2)CCN(Cc2nc(-c3ccccc3)no2)CC1` is lower in INHIBITION: 41.3% for the first, 35.9% for the second.

Going from `C=Cn1ncc(CN2CCc3nc(-c4ccncc4)nc(O)c3C2)c1C` to `Cc1ccc(-c2noc(CN3CCC(c4ccn[nH]4)CC3)n2)cc1`, the INHIBITION falls from 17.1% to 12.8%.

Going from `O=C(NCc1ccc(OCC2CC2)nc1)c1c(F)cccc1F` to `O=C(O)c1ccc(Cc2cccc(F)c2)nc1`, the INHIBITION rises from -26.8% to 3.48%.

First: CN(C)C(=O)CNS(=O)(=O)c1cc(Br)ccc1F
Second: CCN(CC)C(=O)CNS(=O)(=O)c1cc(Br)ccc1F
The INHIBITION of the first is higher: 42.4% for the first, 23% for the second.

Going from `CCNC(=O)CNS(=O)(=O)c1cc(Br)ccc1F` to `CC(C#N)CSc1ccccc1NCC(=O)NC(=O)NC(C)(C)C` (stereo not drawn), the INHIBITION rises from 53.6% to 61.3%.

Going from `COCC(=O)N1CCCC(Cc2cnc(-c3c(C)n[nH]c3C)cn2)C1` (stereo not drawn) to `CC(=O)N1CCCN(c2cc(C3CN(C)CCO3)nc(C)n2)CC1` (stereo not drawn), the INHIBITION rises from -29.8% to 36.4%.

Compared with `CC(C#N)CSc1ccccc1NCC(=O)NC(C1CC1)C1CC1` (stereo not drawn), `CC(C#N)CSc1ccccc1NCC(=O)NC1CCCCC1` (stereo not drawn) is higher in INHIBITION: 43.4% for the first, 54.4% for the second.

Compared with `CC(C#N)CSc1ccccc1NCC(=O)NCc1cccs1` (stereo not drawn), `CC(C#N)CSc1ccccc1NCC(=O)NCc1ccccc1` (stereo not drawn) is lower in INHIBITION: 58.3% for the first, 14.2% for the second.

Compared with `O=C(CSc1nnc[nH]1)NCc1cccs1`, `NC(=O)CN1CCC(C(=O)NCc2nc(-c3ccc(F)cc3)cs2)CC1` is higher in INHIBITION: -95.7% for the first, 55.2% for the second.

Going from `CC(C)CNC(=O)NC(=O)CNc1ccccc1SCC(C)C#N` (stereo not drawn) to `CC(C#N)CSc1ccccc1NCC(=O)Nc1ccccc1` (stereo not drawn), the INHIBITION rises from -7.9% to 26.5%.

Going from `CC(C#N)CSc1ccccc1NCC(=O)Nc1ccc(F)cc1` (stereo not drawn) to `CCSc1ccccc1C(=O)N(CCOC)Cc1ccoc1`, the INHIBITION rises from 11.1% to 25.1%.

Compared with `O=c1[nH]c2cn(-c3cccc(F)c3)c(=O)n2n1Cc1ccc(Cl)cc1`, `CCc1nc(N2CCC3(CC2)CC(=O)N(Cc2ccc(Cl)cc2)C3)no1` is lower in INHIBITION: 28.7% for the first, -88.1% for the second.

Compared with `Cc1cc(C(F)(F)F)nn1CC(C)C(=O)NC(C)C` (stereo not drawn), `CC(C)CN1CCn2nc(CNc3ncnc4[nH]ccc34)cc2C1` is lower in INHIBITION: 42.4% for the first, -2.39% for the second.

Going from `CNC(=O)CN1CCCC12CCN(Cc1c[nH]cn1)CC2` to `N#Cc1ccc(C(=O)NCC2(N3CCOCC3)CCCC2)nc1`, the INHIBITION falls from 19.5% to 10.8%.

First: COc1ccc(C[C@H]2CNCC[C@H]2OC)cc1
Second: COc1ccc(C2(C(=O)NC3CCc4nccn4C3)CCCC2)cc1 (stereo not drawn)
The INHIBITION of the first is lower: 1.34% for the first, 24.3% for the second.

Going from `O=C(CCCn1cncn1)NC1CCc2nccn2C1` (stereo not drawn) to `O=C(CCn1cncn1)NC1CCc2nccn2C1` (stereo not drawn), the INHIBITION falls from 62.1% to -3.7%.

Compared with `CS(=O)(=O)C1(C(=O)NC2CCc3nccn3C2)CCCC1` (stereo not drawn), `CCS(=O)(=O)CC(=O)NC1CCc2nccn2C1` (stereo not drawn) is lower in INHIBITION: 74.8% for the first, 36.3% for the second.

Compared with `Cc1cn2c(n1)CCC(NC(=O)CCCn1cncn1)C2` (stereo not drawn), `CCc1n[nH]c(C2CN(CCCS(C)(=O)=O)CCO2)n1` (stereo not drawn) is lower in INHIBITION: 29.2% for the first, 9.14% for the second.

Going from `Cc1nc(C)n(CC2CN(Cc3noc(C4CC4)n3)CCO2)n1` (stereo not drawn) to `Cc1ccccc1-c1noc(CN2CCOC(Cn3cccn3)C2)n1` (stereo not drawn), the INHIBITION rises from 16.8% to 23.95%.

First: NC(=O)CN1CCC(C(=O)NCCc2nc(-c3ccccc3)cs2)CC1
Second: O=C1NCCN1C1CCN(Cc2nc(-c3ccccc3)no2)CC1
The INHIBITION of the first is lower: -53.6% for the first, 92.3% for the second.

Going from `Cc1ccccc1-c1noc(CN2CCC(N3CCNC3=O)CC2)n1` to `Cc1cccc(-c2noc(CN3CCC(N4CCNC4=O)CC3)n2)c1`, the INHIBITION falls from 88.2% to 41.1%.

Going from `c1cnn(C2CN(Cc3nc(-c4ccsc4)no3)C2)c1` to `c1cc(C2CCN(Cc3nc(-c4ccsc4)no3)CC2)[nH]n1`, the INHIBITION falls from 17% to 8.12%.

Going from `Cc1ccccc1-c1noc(CN2CCC(c3ccn[nH]3)CC2)n1` to `Cc1ccc(-c2noc(CN3CCC(N4CCNC4=O)CC3)n2)cc1`, the INHIBITION rises from -7.46% to 86.8%.

In the case of `O=C1NCCN1C1CCN(Cc2nc(-c3ccsc3)no2)CC1`, the INHIBITION is reported as 85.4%.
